Assay results taken from the supplement of paper PMC6555819.

What follows are sequences tested on PPARg:RXRa 270nM:90nM, anti-RXR (NR concentration 270 nM, RXRa partner concentration 90 nM) (assay: PBM binding z-score (relative to random genomic background probes); higher = stronger binding; sequences stand for … in GC…GCGATTGACAGCGTAGAATGAAGG).
In short: (§1)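 For binding z-scores, the reference was random background probes on custom Agilent 4×180K protein-binding microarrays. These arrays were incubated 1 h with ligand-free nuclear receptor dimers in PBS pH 7.4, 2% milk, 0.02% Triton X-100, 1 mM DTT, 0.2 mg/mL BSA and 0.4 mg/ml salmon testes DNA. Fluorescence was scanned after antibody detection of each partner (one per run) and regression-normalized.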

| Sequence | PBM binding z-score |
| --- | --- |
| ATCGAAAGGTGGTGAGGTGAGTATACAGAAAGGC | 0.261 |
| CATGCTAGGTCAATGGTCAGCTAAAGCAGCTCGC | 4.63 |
| TCTCGGAGGACACGAAAGGCCAGAGCTCGACATC | 0.908 |
| AGAACGAGGTCAATGAGTTGATAGCACGGGTGGC | 6.01 |
| CCTTACGGGTCACGAGGTTCTAGCACGACGAGCG | 6.31 |
| CTCGAAAGGTCGGTTCAGGTGAGTATACGGATAA | 1.36 |
| CCTACTGGGCCATTTAGAGGTCATTGATCATATG | 3.15 |
| CGTCCAAGGACAGAGAGGTCAGTGAATGCCGAGT | 0.665 |
| ACAGACAGGTGAGTGAAGGTAAATCAGCTGGACG | -0.481 |
| CGTCCAAGGTGAAAGGTCAGTGAAGAGATGACGG | 8.09 |
| CAAACTAGGTCACAGAGGTCATAGTCCGTGCGTA | 8 |
| TAGCCTAGGTCATGGGTCAGTATACCACGCGAAC | 5.95 |
| AACTCTAGGTAAGACTCAGTTCAGTGAAGAACGC | -0.304 |
| TTAATGAGGTTATAAGATCAGGGAACGTTGCAAA | 2.7 |
| CGAACGAGGGCATGAGTTGATAGAAAATGCCGAT | 1.33 |
| CAAACTAGGTCACGAAAGCTCAAAGTCGAATGAC | 7.24 |
| CAAACTAGGTCACTGAGGTCAAAGTCCGTGCGTA | 7.91 |
| CCTTACGGGTCACGAGGTTTTAGCACGACGAGCG | 6.3 |

These sequences were tested on PPARg:RXRa 30nM:10nM, anti-RXR (NR concentration 30 nM, RXRa partner concentration 10 nM) in the same assay as above.
In short: as §1

| Sequence | PBM binding z-score |
| --- | --- |
| CCGACTGGGCCAAGGTCATTGATCAGTCAAAGCA | 0.61 |
| CAAACTAGGTCACGCAAGGTCAAAGTCGAATGAC | 6.97 |
| GCTGCTACGTCAGGTTGGTCAGCTAACGGGTACG | -0.756 |
| TCTCGGAGGACAAGAAAGGTCAGAGCTCGACATC | 2.52 |
| ACAATGAGGTTATACGTAGATCAGGGAAGAAAGT | 0.688 |
| GCGACTGGGGCAAAGCAGGTGACCATAAGGTTGG | -0.349 |
| ACCGAAAGGTCGAGGTGAGTATAGAGAAAGGGAA | 1.22 |
| ATACCAAGGCGATCGTGAGGTCGTTGATACTAAC | -0.383 |
| TCAGACAGGTGAAGGTAACTCACGTACGCAGTCG | 3.55 |
| TCATATAAGTAAAGGTGAAAGTCGAACGATATGA | 3.99 |
| CGAACTAGGTTATCCAGGACAGTGAATACATTGA | 0.585 |
| GGAACGAGGGCAAGTTGATAGCCGAGTTTGATGG | -0.224 |
| CGAATTAGGTCATCCAGGACAGTGAATACATTGA | 3.78 |
| TGAATGAGGTTATAAGATCAGGGGACGTTGCAAA | 0.887 |
| ATATGTAGGTTAGCGGGTCATTCAGTTTGCGCAT | 3.1 |
| GCTTACGGGTCAAAGGTTATAGCGTGAATAGAAT | 9.52 |
| CAGCCTAGGTCAGGTCCAGTATAGGAGGAACGTT | -0.0378 |
| ACTATAAGTTGACTTAGGGCAACCGATACGACGC | 0.44 |
| ATCTTTAGGTAAAGATAGTTCAGTGAATGCAAAT | 0.338 |
| TCTGATAGGTCAACGATGGTCAGCTAATCTGCTA | 3.79 |

| Sequence | PBM binding z-score |
| --- | --- |
| TAGCCTAGGTCATGCGGGCCAGTTTAGTGTCGGC | -0.211 |
| GCGACTGGGGCAAAGCAGCTTACCATAAGGTTGG | -0.326 |
| ATCGAAAGGTGGTGAGGTGAGTATACAGAAAGGC | 0.347 |
| CATGCTAGGTCAATGGTCAGCTAAAGCAGCTCGC | 2.27 |
| TCTCGGAGGACACGAAAGGCCAGAGCTCGACATC | 1.86 |
| AGAACGAGGTCAATGAGTTGATAGCACGGGTGGC | 3.19 |
| CCTTACGGGTCACGAGGTTCTAGCACGACGAGCG | 3.2 |
| CTCGAAAGGTCGGTTCAGGTGAGTATACGGATAA | 0.0497 |
| CCTACTGGGCCATTTAGAGGTCATTGATCATATG | 0.977 |
| CGTCCAAGGACAGAGAGGTCAGTGAATGCCGAGT | -0.328 |
| ACAGACAGGTGAGTGAAGGTAAATCAGCTGGACG | -0.0948 |
| CGTCCAAGGTGAAAGGTCAGTGAAGAGATGACGG | 7.25 |
| CAAACTAGGTCACAGAGGTCATAGTCCGTGCGTA | 7.14 |
| TAGCCTAGGTCATGGGTCAGTATACCACGCGAAC | 3.9 |
| AACTCTAGGTAAGACTCAGTTCAGTGAAGAACGC | -0.237 |
| TTAATGAGGTTATAAGATCAGGGAACGTTGCAAA | 1.97 |
| CGAACGAGGGCATGAGTTGATAGAAAATGCCGAT | 0.36 |
| CAAACTAGGTCACGAAAGCTCAAAGTCGAATGAC | 5.74 |
| CAAACTAGGTCACTGAGGTCAAAGTCCGTGCGTA | 5.72 |
| CCTTACGGGTCACGAGGTTTTAGCACGACGAGCG | 2.95 |
